Measured values: the supplement of paper PMC11732987, “Enantioselective OTUD7B fragment discovery through chemoproteomics screening and high-throughput optimisation” (Communications Chemistry, 2025)

molecular target: OTUB1 (UniProt Q96FW1); test: log2 ratio of Biotin-Ahx-Ub-VS probe labelling (fragment/DMSO); higher = less target engagement (more negative = stronger competition), active = hit call of the paper (q ≤ 0.05, log2 ratio ≤ -1); conditions: compound concentration: 200 uM; treatment time: 3 h
Sequence (Q96FW1 whole entry, the tested form may be a part): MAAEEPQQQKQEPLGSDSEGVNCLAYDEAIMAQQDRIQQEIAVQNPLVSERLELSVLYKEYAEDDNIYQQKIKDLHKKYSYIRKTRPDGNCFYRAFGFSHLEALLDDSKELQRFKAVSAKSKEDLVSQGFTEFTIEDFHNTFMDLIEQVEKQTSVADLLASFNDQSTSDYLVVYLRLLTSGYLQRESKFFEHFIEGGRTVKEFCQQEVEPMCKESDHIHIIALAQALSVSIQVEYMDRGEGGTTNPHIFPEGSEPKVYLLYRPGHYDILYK
Method in brief: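 Global-median-normalised Spectronaut label-free quantities were compared by unpaired t-test, and values are average log2 ratios of fragment over vehicle. Only proteins with ≥2 unique peptides were used. HEK293T lysate (495 µg per sample) was treated in triplicate with fragment at 200 µM or vehicle for 3 h and then with Biotin-Ahx-Ub-VS at 0.5 µM final for 1 h. Labelled DUBs were then NeutrAvidin-enriched, digested with LysC and trypsin, and run by diaPASEF LC-MS/MS.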

log2 ratio of Biotin-Ahx-Ub-VS probe labelling, inactive:
Cc1ccc(CN(C)C(=O)CCl)o1 0.103, O=C(CCl)N1CCC[C@@H]1c1ccon1 -0.236, COCC1C=CCCN1C(=O)CCl (stereo not given) 0.0515, Cl.Cn1c(CNC(=O)CCl)nc2cccnc21 -0.136, Cc1cccc(C)c1NC(=O)CCl -0.261, O=C(CCl)N1CCCC1c1ccsc1 (stereo not given) -0.142, NC(=O)C1CCCCN1C(=O)CCl (stereo not given) -0.182, Cc1cnc2[nH]cc(CCNC(=O)CCl)c2c1 0.0416, Cc1ccc(CNC(=O)CCl)nc1C.Cl -0.192, O=C(CCl)N1CCN2C(=O)CCC2C1 (stereo not given) -0.19, O=C(CCl)N1CCOCCC1c1ccccc1 (stereo not given) -0.0821, O=C(CCl)N1CCc2[nH]c3ccccc3c2C1 -0.167, CN(CCC(O)c1ccc(Br)cc1)C(=O)CCl (stereo not given) -0.231, CC(NC(=O)CCl)c1cnn(C2CC2)c1 (stereo not given) -0.137, CCN(C(=O)CCl)C1CCS(=O)(=O)C1 (stereo not given) -0.59, COc1ccc(-c2csc(NC(=O)CCl)n2)cc1 -0.0658, Cc1noc(N2CCN(C(=O)CCl)CC2)n1.Cl 0.11, O=C(CCl)N1CCCCCC1c1ncon1 (stereo not given) 0.099, O=C(CCl)N1CCc2sccc2C1 -0.126, O=C(CCl)Nc1ccc2c(c1)OC(F)(F)O2 0.13, O=C(CCl)N(C1CCCC1)C1CCS(=O)(=O)C1 (stereo not given) -0.343, O=C(CCl)N1CCCC2CCCCC21 (stereo not given) 0.0815, O=C(CCl)Nc1cccc(NC(=O)c2ccccc2)c1 -0.202, O=C(CCl)N1CCOCC1C1CC1 (stereo not given) -0.181, Cl.O=C(CCl)N1CCCC(c2ncc[nH]2)C1 (stereo not given) -0.0773, O=C(CCl)N1CC=C(c2c[nH]c3ccccc23)CC1 -0.218, Cl.O=C(CCl)N1CCC(Cc2nccs2)C1 (stereo not given) -0.388, O=C(CCl)Nc1ccccc1C(F)(F)F -0.144, Cc1ccc(C)c(Oc2ccc(CNC(=O)CCl)cn2)c1.Cl 0.0499, CC(=O)Nc1ccc(NC(=O)CCl)cc1 -0.24, O=C(CCl)N1CCC2(CCC(O)CC2)CC1 -0.0501, Cc1conc1C1CN(C(=O)CCl)C1 -0.109, COc1ccccc1C(C)NC(=O)CCl (stereo not given) -0.298, Cc1ccc(-c2nnc(C)[nH]2)c(NC(=O)CCl)c1 0.149, CS(=O)(=O)c1ccc(CNC(=O)CCl)cc1 -0.0582
